The source of these data is ChEMBL document CHEMBL3988442, “University of Dundee, Small-Polar-MMV Screening Library” (2021).

Molecules are shown by their SMILES. The campaign covered roughly 48,000 compounds. About 13,000 (27%) showed an effect of 50% or more. Some of the results follow.

The assay has as its system Wolbachia pipientis. Kind of assay: Anti-Wolbachia Cell-Based Screen. The settings on record: 5 µM. On the set-up: scale not given: in the data most compounds retested in dose-response had high values. Format: functional.
With `FC(F)(F)c1cc(C2CCN(c3cnccn3)CC2)n2ccnc2n1`, the “Percent Effect” value stood at 100.9%.
For `O=C(CCCc1cccs1)N1CCC(N2CCNC2=O)CC1`, the “Percent Effect” value is recorded as 94.13%.
The result for `O=C(NC[C@H]1O[C@H](Cc2cc(-c3ccccn3)on2)CC[C@@H]1O)C1CC1` reads -6.652%; that for `CSCC(C)N(C)C(=O)c1nn(-c2ccc(F)cc2C)cc1O` (stereo not drawn), 188.7%.
The result for `Cc1c(C2CCCN(C(=O)c3ccn(C)n3)C2)n2c(nc1=O)CCC2` (stereo not drawn) reads 88.69%; that for `CC(=O)N1CCCC2(CCN(C(=O)c3nn(C)c4ccccc34)CC2)C1`, -40.55%.
The result for `O=C(O)c1cc2n(n1)CCCN(C(=O)CCc1c[nH]c3ccccc13)C2` reads -8.48%; that for `Cc1cc(C)c2c(OCC(=O)NC(C)C)nn(C)c2n1`, -14.3%.
In the case of `Cc1csc(N2CCCN(Cc3ccn(C)c(=O)c3)CC2)n1`, the “Percent Effect” value was 2.494%.
Regarding `CCc1cc(N(C)Cc2ncc[nH]2)nc(N2CCOCC2)n1`, the “Percent Effect” value is -9.08%.
As for `CCN(CC)C(=O)[C@@H]1C[C@@H](n2cc(-c3cccc(OC)c3)nn2)CN1`, the “Percent Effect” value is recorded as -2.078%.
The result for `Cc1cc(N2CCC3(CCCN(CCO)C3=O)C2)nc(C)c1C#N` (stereo not drawn) reads 111%; that for `Cn1cccc1C(=O)N1CCO[C@@H]2CN(Cc3nccs3)C[C@@H]2C1.O=C(O)C(F)(F)F`, 127.2%; that for `Cc1nc(C)n(C2CCCN(C(=O)c3ccc(N(C)C)nn3)C2)n1` (stereo not drawn), -4.997%.
The result for `COc1ccc(-n2nc(C)c(C(C)=O)c2C)cc1CO` reads -7.291%; that for `Cc1cccc(C)c1Oc1ncccc1CNC(=O)C1COC(=O)N1` (stereo not drawn), 89.56%.
For the molecule `O=C(NC(C(=O)Nc1cc[nH]n1)c1ccccc1)C1CCC1` (stereo not drawn), the “Percent Effect” value is -26.62%.
The result for `O=C(O)C(F)(F)F.O=C(O)C(F)(F)F.O=C(O)c1cc2c(nc1N1CCOCC1)CCN(C1CCOC1)CC2` (stereo not drawn) reads -7.215%.
The result for `CS(=O)(=O)CCN1C[C@H](NC(=O)c2cnc(O)cn2)[C@@H](C2CC2)C1` reads 5.128%.
As to `Cc1ccc(S(=O)(=O)N2CCC(Oc3cccnn3)CC2)c(C)c1`, the “Percent Effect” value was -2.974%.
The result for `CCn1cc(CN2CCC(N3CCC(O)CC3)CC2)cc1C#N` reads 0%.
The result for `Cc1noc(C)c1CNC(=O)N1CCN(CC2CC2)CC1` reads -3.03%; that for `O=C(NC1CC1)[C@H]1CN(Cc2ccc3c(c2)OCO3)C[C@H]2OCC[C@@H]12.O=C(O)C(F)(F)F`, -14.17%.
For `CCOCc1ncn2c1CN(S(=O)(=O)c1cccs1)CCC2`, the “Percent Effect” value is reported as -7.324%.
The result for `Cc1nc(C2CCN(S(=O)(=O)c3ccc4c(c3)CCC4)CC2)n[nH]1` reads -1.341%; that for `O=C1CCC(C(=O)N2CCOC(Cc3ccccc3Cl)C2)=NN1` (stereo not drawn), -0.3624%; that for `CCN(CC)CCNCC1CCOC(C)(C)C1` (stereo not drawn), 101.9%.
The result for `Cc1nn(CCC(=O)N2CCN(Cc3cnn(C)c3C)CC2)c(C)c1Br` reads 118.1%; that for `CCc1nc(CN(C)C(=O)C2CCC(=O)N(CC3CCCCC3)C2)no1` (stereo not drawn), -15.94%; that for `CN(C)C(=O)NCc1cc2n(n1)CCN(C[C@H]1[C@@H]3CNC[C@@H]31)C2`, -18.92%.
For `O=C(NCc1ccccc1CN1CCOCC1)c1ccc(Br)cc1F`, the “Percent Effect” value is on record as -0.3449%.
The result for `CC(C)Cc1ncc2c(n1)CN(c1nc(N(C)C)nc3c1CCCC3)C2` reads 27.68%; that for `CS(=O)(=O)NCCNC(=O)c1ccc(OCc2ccccc2)nc1`, 7.359%.
In the case of `Cc1nc(C)c(C(=O)N2CCCC2c2nnc3n2CCCCC3)s1` (stereo not drawn), the “Percent Effect” value was 13.74%.
The result for `CN(C)C(=O)Cc1ccccc1NCc1cccc(F)c1F` reads -19.09%; that for `COc1cccc(CN2CCC3(CCN(c4ncc(C)cn4)CC3)C2)c1.O=C(O)C(F)(F)F`, 4.048%; that for `O=C(Cc1ccccn1)N1C[C@@H]2CC[C@H](C1)N(Cc1ccccc1)C2=O`, -26.39%.
Turning to `O=C(Nc1cc(C(F)(F)F)c[nH]c1=O)N1CCOCC1`, the “Percent Effect” value worked out at 95.88%.
Take `Cn1cc(-c2csc(CN3CCOCC3)n2)cn1`: the “Percent Effect” value is -11.66%.
`COCCCC1CCCCN1Cc1cn2cc(C)ccc2n1` (stereo not drawn): the “Percent Effect” value is given as 95.19%.
The result for `CC(=O)N1C[C@@H]2CC[C@H](C1)N(C(=O)CCc1n[nH]c3c1CCCC3)C2` reads -10.18%.
With `O=C(c1ccco1)N1CCCC2(CCN(CCN3CCCC3)C2=O)C1` (stereo not drawn), the “Percent Effect” value was 0.2637%.
The result for `Cc1noc(C)c1CN(Cc1ccccc1)C(C)C` reads -1.884%; that for `Cc1cc(C)c(CNC(=O)N2CCC(N3CCCC3)CC2)c(=O)[nH]1`, 3.168%; that for `CNC(=O)C1CCCN(C(=O)C2CCC2)C1` (stereo not drawn), -10.43%.
For the molecule `Cc1ccc(CN2Cc3ccccc3O[C@]3(CC[C@H](CO)CC3)C2)s1.Cl`, the “Percent Effect” value turned out to be 116.6%.
On to `OC[C@@H](O)CN(CCC(F)(F)F)c1ncccn1`, for which the “Percent Effect” value was -5.207%.
As for `CCN1CCN(c2ccc(C(=O)NCc3cc(C)no3)cc2F)CC1`, the “Percent Effect” value is -18.85%.
On to `O=C(C1CCCO1)N1CCCC2(CCN(c3cccnc3)CC2)C1.O=C(O)C(F)(F)F` (stereo not drawn), for which the “Percent Effect” value was determined as 111.1%.
As to `CN(C)C(=O)CO[C@H]1CN(Cc2cccc(C#N)c2)[C@@H]2COC[C@H]12.O=C(O)C(F)(F)F`, the “Percent Effect” value was determined as -2.281%.
The result for `O=C(NCC1CC1)[C@@H]1CC[C@@H]2[C@@H](CCN2Cc2ccco2)O1.O=C(O)C(F)(F)F` reads 95.42%.
With `c1ccc(N2CCc3ncnc(C4CC4)c3CC2)nc1`, the “Percent Effect” value is recorded as -3.177%.
The result for `Fc1cccc(CN2CCC(c3noc(-c4ccncc4)n3)CC2)c1F` reads 205.5%.
